Experimental data taken from PubChem BioAssay (EPA / NIEHS).
Calls of active or inactive are those of the source. How the source made its calls: active means hit-call score of the fitted dose curve at least 0.9, where 1 is the maximum; inactive means score below 0.9.

Legend:
Conditions in all cases: mRNA level, 48 h; actives raise or lower the signal
[1] = read-out: Glutathione S-Transferase (GSTA2), GSTA2 (gene 2939); experiment: LTEA_HepaRG_GSTA2: Life Technologies and Expression Analysis (LTEA) Assay for Glutathione S-Transferase (GSTA2) using HepaRG (AID 2283497)
Summary of the method: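 HepaRG, 48 h dosing, 8-pt half-log CRC from 100 uM, 0.5% DMSO vehicle, n=2; RNA → Fluidigm TaqMan qRT-PCR; GSTA2 vs ACTB/GAPDH/POLR2A; gain/loss fit vs DMSO.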

[2] = read-out: growth arrest and DNA damage 45 (GADD45G), GADD45G (gene 10912); experiment: LTEA_HepaRG_GADD45G: Life Technologies and Expression Analysis (LTEA) Assay for growth arrest and DNA damage 45 (GADD45G) using HepaRG (AID 2283499)
Summary of the method: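 HepaRG, 48 h exposure, top 100 uM, half-log 8-point series, 0.5% DMSO vehicle, duplicates. Readout: GADD45G transcript by qRT-PCR (Fluidigm array), housekeeping-normalised (ACTB/GAPDH/POLR2A). Bidirectional curve fit vs DMSO baseline.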

[3] = read-out: Glutamate-cysteine ligase regulatory (GCLM), GCLM (gene 2730); experiment: LTEA_HepaRG_GCLM: Life Technologies and Expression Analysis (LTEA) Assay for Glutamate-cysteine ligase regulatory (GCLM) using HepaRG (AID 2283500)
Summary of the method: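 Differentiated human HepaRG cells exposed 48 h in serum-free induction medium to 8-point half-log concentrations (top 100 uM, 0.5% DMSO), in duplicate. GCLM mRNA quantified by qRT-PCR, normalized to ACTB, GAPDH, POLR2A; bidirectional fitting versus DMSO.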

[4] = read-out: Glutathione S-transferase M3 (GSTM3), GSTM3 (gene 2947); experiment: LTEA_HepaRG_GSTM3: Life Technologies and Expression Analysis (LTEA) Assay for Glutathione S-transferase M3 (GSTM3) using HepaRG (AID 2283501)
Summary of the method: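 qRT-PCR read-out of GSTM3 transcript, normalized to three housekeeping genes, from human HepaRG cells after 48 h chemical exposure. Eight-point half-log series, top 100 uM, 0.5% DMSO vehicle; gain or loss fitted relative to DMSO baseline.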

[5] = read-out: Heat shock 70 kDa protein 1 (HSPA1A), gene 3303; experiment: LTEA_HepaRG_HSPA1A: Life Technologies and Expression Analysis (LTEA) Assay for Heat shock 70 kDa protein 1 (HSPA1A) using HepaRG (AID 2283502)
Summary of the method: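 Differentiated human HepaRG cells in serum-free induction medium were exposed in duplicate for 48 h to eight concentrations (top 100 uM, half-log steps, 0.5% DMSO). HSPA1A mRNA was quantified by qRT-PCR, normalized to ACTB, GAPDH and POLR2A, and fitted bidirectionally against DMSO.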

[6] = read-out: Hypoxia-inducible factor 1-alpha (Homo sapiens) (UniProt Q16665); experiment: LTEA_HepaRG_HIF1A: Life Technologies and Expression Analysis (LTEA) Assay for Hypoxia-inducible factor 1 (HIF1A) Trancription factor using HepaRG (AID 2283503);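 further: HIF1A transcript by TaqMan qRT-PCR normalized to ACTB GAPDH and POLR2A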
Summary of the method: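 HepaRG, 48 h exposure, 8-pt half-log series from 100 uM, 0.5% DMSO vehicle, duplicates. Readout: HIF1A transcript by qRT-PCR (Fluidigm array), housekeeping-normalised. Bidirectional curve fit vs DMSO baseline.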

[7] = read-out: 3-Hydroxy-3-Methylglutaryl-CoA Synthase 2 (HMGCS2), HMGCS2 (gene 3158); experiment: LTEA_HepaRG_HMGCS2: Life Technologies and Expression Analysis (LTEA) Assay for 3-Hydroxy-3-Methylglutaryl-CoA Synthase 2 (HMGCS2) using HepaRG (AID 2283504)
Summary of the method: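 qRT-PCR read-out of HMGCS2 transcript, normalised to three housekeeping genes, in HepaRG cells after 48 h chemical exposure. Eight-point curves from 100 uM, half-log dilutions, 0.5% DMSO vehicle; gain or loss fitted relative to DMSO baseline.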

HGF (gene 3082) = experiment: LTEA_HepaRG_HGF: Life Technologies and Expression Analysis (LTEA) Assay for Hepatocyte Growth Facto (HGF) using HepaRG (AID 2283505)
Summary of the method: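 HepaRG, 48 h dosing, 8-pt half-log series from 100 uM in 0.5% DMSO, duplicates. Readout: TaqMan qRT-PCR of HGF mRNA, housekeeping-normalized; bidirectional curve fit vs DMSO baseline.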

[8] = read-out: Insulin Like Growth Factor 1 (IGF1), IGF1 (gene 3479); experiment: LTEA_HepaRG_IGF1: Life Technologies and Expression Analysis (LTEA) Assay for Insulin Like Growth Factor 1 (IGF1) using HepaRG (AID 2283506)
Summary of the method: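 Differentiated human HepaRG cells were dosed for 48 h in serum-free induction medium with 0.5% DMSO, eight half-log concentrations up to 100 uM, in duplicate. IGF1 mRNA was quantified by qRT-PCR normalized to ACTB, GAPDH, POLR2A; bidirectional fitting versus DMSO.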

[9] = read-out: Intercellular Adhesion Molecule 1 (ICAM1), ICAM1 (gene 3383); experiment: LTEA_HepaRG_ICAM1: Life Technologies and Expression Analysis (LTEA) Assay for Intercellular Adhesion Molecule 1 (ICAM1) using HepaRG (AID 2283507)
Summary of the method: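 HepaRG, 48 h exposure, 8-pt half-log series from 100 uM, 0.5% DMSO vehicle, duplicates. Readout: TaqMan qRT-PCR mRNA, housekeeping-normalized (ACTB/GAPDH/POLR2A). Bidirectional curve fit vs DMSO baseline.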

[10] = read-out: Insulin-like growth factor-binding protein 1 (IGFBP1), IGFBP1 (gene 3484); experiment: LTEA_HepaRG_IGFBP1: Life Technologies and Expression Analysis (LTEA) Assay for Insulin-like growth factor-binding protein 1 (IGFBP1) using HepaRG (AID 2283508)
Summary of the method: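 qRT-PCR mRNA read-out (TaqMan, Fluidigm array), normalised to three housekeeping genes; HepaRG cells, 48 h exposure, 8-pt half-log series from 100 uM, 0.5% DMSO vehicle; bidirectional curve fit vs DMSO baseline.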

[11] = read-out: Interleukin 6 (IL6), IL6 (gene 3569); experiment: LTEA_HepaRG_IL6: Life Technologies and Expression Analysis (LTEA) Assay for Interleukin 6 (IL6) using HepaRG (AID 2283509)
Summary of the method: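 HepaRG, ~100,000 cells/well, 48 h pre-culture; serum-free induction medium; cmpd 8-pt half-log from 100 uM, 0.5% DMSO, duplicate, 48 h. Lysis in RLT, TaqMan qRT-PCR; gain or loss vs DMSO.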

[12] = read-out: Interleukin 6 Receptor (IL6R), IL6R (gene 3570); experiment: LTEA_HepaRG_IL6R: Life Technologies and Expression Analysis (LTEA) Assay for Interleukin 6 Receptor (IL6R) using HepaRG (AID 2283510)
Summary of the method: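 Differentiated human HepaRG cells, plated 48 h then switched to serum-free induction medium, were dosed in duplicate for 48 h at eight half-log concentrations up to 100 uM in 0.5% DMSO. IL6R mRNA quantified by qRT-PCR, normalized to ACTB/GAPDH/POLR2A; bidirectional fit versus DMSO.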

[13] = read-out: Potassium channel subfamily K member 1 (KCNK1), KCNK1 (gene 3775); experiment: LTEA_HepaRG_KCNK1: Life Technologies and Expression Analysis (LTEA) Assay for Potassium channel subfamily K member 1 (KCNK1) using HepaRG (AID 2283511)
Summary of the method: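 Gain or loss of KCNK1 mRNA is the read-out, quantified by qRT-PCR against three housekeeping genes after 48 h chemical treatment of human HepaRG liver cells. Concentrations ran from 100 uM downward in half-log steps, vehicle 0.5% DMSO.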

[14] = read-out: Keratin 19 (KRT19), KRT19 (gene 3880); experiment: LTEA_HepaRG_KRT19: Life Technologies and Expression Analysis (LTEA) Assay for Keratin 19 (KRT19) using HepaRG (AID 2283512)
Summary of the method: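 HepaRG, 48 h chemical exposure, 8-pt half-log CRC from 100 uM, 0.5% DMSO vehicle, duplicates. Readout: TaqMan qRT-PCR of KRT19 mRNA, housekeeping-normalized (ACTB/GAPDH/POLR2A). Bidirectional fit vs DMSO baseline.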

[15] = read-out: JUN Transcription Factor, JUN (gene 3725); experiment: LTEA_HepaRG_JUN: Life Technologies and Expression Analysis (LTEA) Assay for JUN Transcription Factor using HepaRG (AID 2283513)
Summary of the method: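 Differentiated HepaRG cells were exposed to chemicals for 48 h in serum-free induction medium, 8 concentrations from 100 uM in half-log steps, 0.5% DMSO vehicle, in duplicate. JUN mRNA was quantified by TaqMan qRT-PCR, normalized to ACTB, GAPDH, POLR2A.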

[16] = read-out: Lipase C (LIPC), LIPC (gene 3990); experiment: LTEA_HepaRG_LIPC: Life Technologies and Expression Analysis (LTEA) Assay for Lipase C (LIPC) using HepaRG (AID 2283514)
Summary of the method: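 Read-out is LIPC transcript level by TaqMan qRT-PCR, normalized to three housekeeping genes, after 48 h chemical treatment of human HepaRG liver cells. Curves span eight concentrations topping at 100 uM; activity in either direction scored relative to 0.5% DMSO.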

[17] = read-out: Lipoprotein lipase (LPL), LPL (gene 4023); experiment: LTEA_HepaRG_LPL: Life Technologies and Expression Analysis (LTEA) Assay for Lipoprotein lipase (LPL) using HepaRG (AID 2283515)
Summary of the method: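 Read-out is LPL transcript level by qRT-PCR, normalized to three housekeeping genes and fitted bidirectionally against the DMSO control. Human HepaRG cells received chemicals for 48 h at up to 100 uM.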

[18] = read-out: MicroRNA 122 (MIR122), gene 406906; experiment: LTEA_HepaRG_MIR122: Life Technologies and Expression Analysis (LTEA) Assay for MicroRNA 122 (MIR122) using HepaRG (AID 2283516); further: the transcript read is the microRNA miR-122
Summary of the method: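 Differentiated human HepaRG cells were exposed 48 h in serum-free induction medium to eight half-log concentrations (top 100 uM, 0.5% DMSO). Transcript level was measured by TaqMan qRT-PCR, normalized to ACTB, GAPDH and POLR2A, and fitted bidirectionally versus DMSO.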

Measured: AC50

Chain of Hypoxia-inducible factor 1-alpha (Homo sapiens) (Q16665 whole entry, looked up): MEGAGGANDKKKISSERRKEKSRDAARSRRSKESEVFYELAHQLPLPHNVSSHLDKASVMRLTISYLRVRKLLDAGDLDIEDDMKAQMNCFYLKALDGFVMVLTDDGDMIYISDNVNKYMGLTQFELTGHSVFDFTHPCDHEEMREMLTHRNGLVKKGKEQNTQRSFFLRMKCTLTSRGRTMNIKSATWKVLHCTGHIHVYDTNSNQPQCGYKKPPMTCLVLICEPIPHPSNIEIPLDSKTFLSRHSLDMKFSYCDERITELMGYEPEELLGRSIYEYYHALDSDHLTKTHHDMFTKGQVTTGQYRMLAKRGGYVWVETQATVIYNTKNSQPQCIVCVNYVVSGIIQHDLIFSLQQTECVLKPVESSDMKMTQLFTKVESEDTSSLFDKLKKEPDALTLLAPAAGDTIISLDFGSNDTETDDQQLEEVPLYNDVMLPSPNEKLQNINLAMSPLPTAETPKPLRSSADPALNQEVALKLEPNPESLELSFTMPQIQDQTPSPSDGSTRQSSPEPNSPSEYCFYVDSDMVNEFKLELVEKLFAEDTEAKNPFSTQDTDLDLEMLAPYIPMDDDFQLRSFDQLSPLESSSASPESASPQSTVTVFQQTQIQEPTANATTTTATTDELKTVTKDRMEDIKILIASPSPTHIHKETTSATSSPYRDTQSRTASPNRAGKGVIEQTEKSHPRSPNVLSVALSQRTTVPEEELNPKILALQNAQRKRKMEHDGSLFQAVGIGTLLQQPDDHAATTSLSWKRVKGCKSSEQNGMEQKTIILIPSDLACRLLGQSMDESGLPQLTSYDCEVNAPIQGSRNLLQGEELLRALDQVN

Cc1ccc(N)cc1O
active: [17] 31.8 µM
inactive: all other assays above

CCOc1cccc(-n2cc(C(=O)N3CCN(c4cc(C(=O)O)c5ccccc5c4)CC3)nc2-c2ccc(C)cc2)c1
active: [1] 32.3 µM | [2] 13.1 µM | [3] 11.5 µM | [6] 75 µM | [7] 33.7 µM | HGF (gene 3082) 21.1 µM | [8] 26.6 µM | [10] 12.9 µM | [11] 74.2 µM | [12] 68.9 µM | [14] 16.2 µM | [16] 31.3 µM | [17] 87.1 µM | [18] 30.4 µM
inactive: [4] | [9] | [13] | [15]

COC(=O)c1ccccc1O
not listed: [5] | [6]
inactive: all other assays above

Nc1nc2ncc(CNc3ccc(C(=O)N[C@@H](CCC(=O)O)C(=O)O)cc3)nc2c(=O)[nH]1
not listed: [6]
inactive: all other assays above
